From publication PMC7862700, “An all-to-all approach to the identification of sequence-specific readers for epigenetic DNA modifications on cytosine” come the findings set out here.

Holding throughout (assay): DAPPL (digital affinity profiling via proximity ligation, sequencing); 10 mM Tris-HCl pH 7.5, 50 mM NaCl, 1 mM DTT, 4% glycerol, room temperature, 30 min; GST-TFs on glutathione beads, 16-mer random dsDNA library, 0.1% formaldehyde crosslink after washing; high values mean tight binding
Common to all, as to settings: protein: recombinant; tags: N-terminal GST; dsDNA, one strand shown

One experiment deals with T1, GABPA (Homo sapiens, UniProt Q06546 1-454).
T1 sequence: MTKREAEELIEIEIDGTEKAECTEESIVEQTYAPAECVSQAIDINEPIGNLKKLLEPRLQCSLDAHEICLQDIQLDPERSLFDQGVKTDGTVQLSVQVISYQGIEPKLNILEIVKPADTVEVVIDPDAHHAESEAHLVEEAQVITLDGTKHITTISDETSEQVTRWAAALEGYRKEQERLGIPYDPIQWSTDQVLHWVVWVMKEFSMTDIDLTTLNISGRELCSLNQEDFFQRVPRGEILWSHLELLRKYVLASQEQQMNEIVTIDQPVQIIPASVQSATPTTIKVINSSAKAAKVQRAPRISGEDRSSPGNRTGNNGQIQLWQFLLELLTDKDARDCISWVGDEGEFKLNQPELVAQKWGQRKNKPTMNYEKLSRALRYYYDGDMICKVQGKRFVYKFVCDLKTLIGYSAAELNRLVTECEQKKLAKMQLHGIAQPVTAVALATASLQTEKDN
In short, it runs like this:
(§1)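 Binding signal is defined as a hexamer's read frequency for one factor over its frequency for the tag-only sample. To obtain reads, GST-fused human transcription factors were expressed in yeast, captured on glutathione beads, barcoded with DNA and pooled with that sample. Pools met 200 nmole of a 16-mer random double-stranded DNA library in Tris/NaCl/DTT/glycerol buffer for 30 min at room temperature before washing, 0.1% formaldehyde crosslinking, proximity ligation (BsaI/T4 ligase, 1 h, 37 °C), PCR and Illumina NextSeq500 sequencing.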

The target in a further experiment is ELF1 (Homo sapiens, UniProt P32519 1-619). The method in brief: as §1
ELF1, sequence (P32519 whole entry): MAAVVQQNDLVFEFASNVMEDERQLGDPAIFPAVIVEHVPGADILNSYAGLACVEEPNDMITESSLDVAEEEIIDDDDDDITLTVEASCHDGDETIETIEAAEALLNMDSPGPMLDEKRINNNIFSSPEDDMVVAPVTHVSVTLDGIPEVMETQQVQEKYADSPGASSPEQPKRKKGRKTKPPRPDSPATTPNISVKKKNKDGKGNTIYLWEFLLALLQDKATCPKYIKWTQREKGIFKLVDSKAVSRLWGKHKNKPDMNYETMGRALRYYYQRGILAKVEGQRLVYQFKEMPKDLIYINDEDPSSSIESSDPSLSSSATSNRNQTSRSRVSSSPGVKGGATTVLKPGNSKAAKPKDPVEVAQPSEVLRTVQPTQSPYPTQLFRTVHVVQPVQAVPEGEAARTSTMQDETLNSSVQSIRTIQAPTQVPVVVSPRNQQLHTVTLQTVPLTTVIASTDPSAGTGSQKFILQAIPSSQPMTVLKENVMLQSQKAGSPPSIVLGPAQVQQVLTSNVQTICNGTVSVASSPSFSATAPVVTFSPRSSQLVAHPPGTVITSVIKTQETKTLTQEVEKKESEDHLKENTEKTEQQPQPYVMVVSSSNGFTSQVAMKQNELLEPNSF
A further experiment concerns the target SPIB (Homo sapiens, UniProt Q01892 1-262). In short, it runs like this: as §1
The target of a further experiment is T2, ELK3 (Homo sapiens, UniProt P41970 1-407).
T2 sequence: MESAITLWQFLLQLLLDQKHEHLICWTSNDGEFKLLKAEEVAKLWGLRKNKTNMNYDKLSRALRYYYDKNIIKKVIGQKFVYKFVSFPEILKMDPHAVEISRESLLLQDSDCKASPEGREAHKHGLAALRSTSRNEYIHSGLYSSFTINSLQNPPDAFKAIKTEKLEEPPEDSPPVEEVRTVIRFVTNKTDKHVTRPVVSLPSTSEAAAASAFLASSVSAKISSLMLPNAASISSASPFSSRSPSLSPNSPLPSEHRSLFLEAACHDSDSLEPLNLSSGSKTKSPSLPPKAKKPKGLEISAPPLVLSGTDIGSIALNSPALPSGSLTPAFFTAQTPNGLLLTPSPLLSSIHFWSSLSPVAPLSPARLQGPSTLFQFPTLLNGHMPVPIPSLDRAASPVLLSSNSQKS
In short, it runs like this: as §1

Another experiment deals with T3, SPIC (Homo sapiens, UniProt Q8N5J4 1-248).
T3 sequence: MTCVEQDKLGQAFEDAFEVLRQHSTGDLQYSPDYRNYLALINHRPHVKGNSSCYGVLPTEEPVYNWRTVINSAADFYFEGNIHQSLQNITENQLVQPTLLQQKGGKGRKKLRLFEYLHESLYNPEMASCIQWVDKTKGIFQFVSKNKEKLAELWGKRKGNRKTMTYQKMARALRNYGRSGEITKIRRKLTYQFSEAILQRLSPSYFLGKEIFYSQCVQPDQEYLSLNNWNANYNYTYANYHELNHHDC
The method in brief:
as §1

In a further experiment the target is T4, ELK4 (Homo sapiens, UniProt P28324-2 1-405).
T4 sequence: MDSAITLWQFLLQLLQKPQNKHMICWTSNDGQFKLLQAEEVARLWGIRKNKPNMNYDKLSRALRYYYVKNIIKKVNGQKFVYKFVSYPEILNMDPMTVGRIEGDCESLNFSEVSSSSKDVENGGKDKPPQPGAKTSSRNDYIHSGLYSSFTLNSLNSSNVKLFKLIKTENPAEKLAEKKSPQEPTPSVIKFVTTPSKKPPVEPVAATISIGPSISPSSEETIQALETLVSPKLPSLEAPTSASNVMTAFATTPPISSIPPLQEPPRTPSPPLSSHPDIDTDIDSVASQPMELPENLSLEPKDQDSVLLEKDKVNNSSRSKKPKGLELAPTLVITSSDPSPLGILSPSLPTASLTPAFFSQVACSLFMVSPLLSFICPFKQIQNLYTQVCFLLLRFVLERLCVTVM
The method in brief: as §1

The target of a further experiment is ETV1 (Homo sapiens, UniProt P50549 1-477). In short, it runs like this:
as §1

The target in the next experiment is T5, ERF (Homo sapiens, UniProt P50548 1-548).
T5 sequence: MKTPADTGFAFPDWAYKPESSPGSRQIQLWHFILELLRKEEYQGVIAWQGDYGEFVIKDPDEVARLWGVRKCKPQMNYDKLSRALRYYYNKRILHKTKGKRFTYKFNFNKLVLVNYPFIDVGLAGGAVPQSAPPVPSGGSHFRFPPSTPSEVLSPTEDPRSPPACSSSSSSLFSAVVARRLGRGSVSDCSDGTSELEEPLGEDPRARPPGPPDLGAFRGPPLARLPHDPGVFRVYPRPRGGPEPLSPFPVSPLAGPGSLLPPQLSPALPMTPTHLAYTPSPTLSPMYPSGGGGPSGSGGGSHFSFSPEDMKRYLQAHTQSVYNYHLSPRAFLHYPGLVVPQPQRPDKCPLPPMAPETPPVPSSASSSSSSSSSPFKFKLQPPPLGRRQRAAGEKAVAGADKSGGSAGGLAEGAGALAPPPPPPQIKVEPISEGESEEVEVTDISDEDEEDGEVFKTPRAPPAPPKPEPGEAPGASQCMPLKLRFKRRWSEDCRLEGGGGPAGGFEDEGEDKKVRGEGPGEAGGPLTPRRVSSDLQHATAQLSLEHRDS
The method in brief: as §1

The next experiment deals with T6, ETV3L (Homo sapiens, UniProt Q6ZN32 1-361).
T6 sequence: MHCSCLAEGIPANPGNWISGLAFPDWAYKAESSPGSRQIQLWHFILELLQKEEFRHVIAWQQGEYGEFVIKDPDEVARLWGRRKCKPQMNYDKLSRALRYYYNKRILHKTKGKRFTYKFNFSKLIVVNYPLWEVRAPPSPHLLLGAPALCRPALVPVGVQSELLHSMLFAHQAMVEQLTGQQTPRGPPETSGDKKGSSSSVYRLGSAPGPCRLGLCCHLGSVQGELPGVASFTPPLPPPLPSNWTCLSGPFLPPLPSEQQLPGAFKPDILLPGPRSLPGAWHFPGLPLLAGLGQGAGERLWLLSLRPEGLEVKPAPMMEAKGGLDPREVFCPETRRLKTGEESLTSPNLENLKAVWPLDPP
The method in brief:
as §1

Another experiment has as its target T7, SPDEF (Homo sapiens, UniProt O95238 1-335).
T7 sequence: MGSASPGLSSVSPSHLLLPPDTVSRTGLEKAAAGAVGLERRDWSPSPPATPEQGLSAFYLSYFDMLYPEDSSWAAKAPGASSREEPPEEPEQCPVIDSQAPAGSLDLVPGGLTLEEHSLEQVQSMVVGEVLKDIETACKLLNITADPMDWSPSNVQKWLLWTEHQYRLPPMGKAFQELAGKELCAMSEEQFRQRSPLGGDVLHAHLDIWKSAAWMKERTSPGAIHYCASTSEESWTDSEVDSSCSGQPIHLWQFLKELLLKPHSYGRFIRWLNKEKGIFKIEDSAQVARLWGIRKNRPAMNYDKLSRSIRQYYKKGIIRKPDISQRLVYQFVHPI
In short, it runs like this: as §1

The target in a further experiment is T8, ETV7 (Homo sapiens, UniProt Q9Y603 1-341).
T8 sequence: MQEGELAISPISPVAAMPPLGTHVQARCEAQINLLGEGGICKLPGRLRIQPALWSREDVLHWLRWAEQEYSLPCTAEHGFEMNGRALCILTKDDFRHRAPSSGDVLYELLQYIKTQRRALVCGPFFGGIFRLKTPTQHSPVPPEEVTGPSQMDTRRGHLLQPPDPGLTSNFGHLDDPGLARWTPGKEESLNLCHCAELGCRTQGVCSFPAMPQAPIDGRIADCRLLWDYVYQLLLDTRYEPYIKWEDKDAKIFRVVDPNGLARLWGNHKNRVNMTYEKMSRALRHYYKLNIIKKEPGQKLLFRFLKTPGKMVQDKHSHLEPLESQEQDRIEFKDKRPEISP
In short, it runs like this:
as §1

The next experiment has as its target T9, ETV2 (Homo sapiens, UniProt O00321 1-342).
T9 sequence: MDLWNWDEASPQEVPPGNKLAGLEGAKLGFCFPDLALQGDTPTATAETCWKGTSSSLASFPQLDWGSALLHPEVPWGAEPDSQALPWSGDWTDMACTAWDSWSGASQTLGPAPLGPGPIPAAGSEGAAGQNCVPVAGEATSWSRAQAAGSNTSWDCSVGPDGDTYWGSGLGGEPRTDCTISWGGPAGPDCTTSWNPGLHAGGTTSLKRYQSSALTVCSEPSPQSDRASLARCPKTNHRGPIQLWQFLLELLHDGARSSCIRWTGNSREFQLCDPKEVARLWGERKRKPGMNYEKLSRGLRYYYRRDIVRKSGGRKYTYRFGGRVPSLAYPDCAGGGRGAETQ
In short, it runs like this:
as §1

SPIB, sequence (Q01892 whole entry): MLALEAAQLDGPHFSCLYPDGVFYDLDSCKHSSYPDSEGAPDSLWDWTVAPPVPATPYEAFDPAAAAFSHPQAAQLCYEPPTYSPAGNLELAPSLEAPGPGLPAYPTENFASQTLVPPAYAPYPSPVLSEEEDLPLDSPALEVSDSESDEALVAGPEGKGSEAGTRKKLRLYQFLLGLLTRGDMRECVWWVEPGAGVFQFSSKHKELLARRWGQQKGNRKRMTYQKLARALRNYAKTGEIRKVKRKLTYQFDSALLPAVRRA
ETV1, sequence (P50549 whole entry): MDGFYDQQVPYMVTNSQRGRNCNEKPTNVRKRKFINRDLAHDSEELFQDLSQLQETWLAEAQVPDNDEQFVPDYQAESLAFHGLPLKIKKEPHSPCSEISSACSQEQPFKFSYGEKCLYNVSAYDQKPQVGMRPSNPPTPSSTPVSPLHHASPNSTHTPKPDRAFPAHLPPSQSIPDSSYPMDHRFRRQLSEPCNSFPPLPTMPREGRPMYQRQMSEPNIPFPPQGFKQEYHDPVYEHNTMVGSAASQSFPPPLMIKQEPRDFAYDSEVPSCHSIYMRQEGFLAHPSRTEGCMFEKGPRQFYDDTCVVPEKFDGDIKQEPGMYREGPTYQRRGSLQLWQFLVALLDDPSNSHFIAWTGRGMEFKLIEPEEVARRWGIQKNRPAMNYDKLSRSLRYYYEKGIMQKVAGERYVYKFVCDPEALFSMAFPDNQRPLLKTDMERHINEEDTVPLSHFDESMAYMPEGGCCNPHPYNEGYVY

Take CCACGT: the binding signal is 1.09 fold enrichment (6-mer frequency, TF over GST control) in the experiment with GABPA; 1.04 fold enrichment (6-mer frequency, TF over GST control) with ELF1; 1.03 fold enrichment (6-mer frequency, TF over GST control) in the experiment with SPIB; 1.05 fold enrichment (6-mer frequency, TF over GST control) with ELK3; 1.09 fold enrichment (6-mer frequency, TF over GST control) with SPIC; 1.01 fold enrichment (6-mer frequency, TF over GST control) with ELK4. Also, the binding signal in the experiment with ETV1 is 1.01 fold enrichment (6-mer frequency, TF over GST control); with ERF, 1.07 fold enrichment (6-mer frequency, TF over GST control); with ETV3L it was 1.04 fold enrichment (6-mer frequency, TF over GST control); with SPDEF it was 1.02 fold enrichment (6-mer frequency, TF over GST control); with ETV7, 1.06 fold enrichment (6-mer frequency, TF over GST control).
In the case of CGCTGT, the binding signal is 1.01 fold enrichment (6-mer frequency, TF over GST control) with ELF1; 1.1 fold enrichment (6-mer frequency, TF over GST control) in the experiment with SPIC; 1.04 fold enrichment (6-mer frequency, TF over GST control) with ELK4; 1.01 fold enrichment (6-mer frequency, TF over GST control) with ETV2; 1.12 fold enrichment (6-mer frequency, TF over GST control) in the experiment with ERF.
